# Results as given in the supplement of paper PMC8866396.
# ± gives the standard deviation of the averaged measurements.
# Assays:
# [1] = test system: IL-6-GFP PC-9GR; test: cell viability (CCK-8 OD) relative to DMSO control (fraction of control); higher = more viable cells; details: compound concentration: 10 uM; treatment time: 48 h
# In short: (§1)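 PC-9 and PC-9GR lung cancer cells overexpressing IL-6-GFP from a lentiviral construct were plated at 3000 cells/well in 96-well plates. Each compound from a purchased 510-compound library was added at a final 10 μM for 48 h, with a parallel plate set used for GFP imaging. Viability was measured by CCK-8 absorbance and expressed as each well's optical density divided by the vehicle (DMSO) control well, from two independent replicates.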
# [2] = test system: IL-6-GFP PC-9; test: as above; details: compound concentration: 10 uM; treatment time: 48 h
# In short: as §1
SMILES,cell viability [1],cell viability [2]
Cc1cc(C(C)(C)C)cc(C)c1CC1=NCCN1 [Xylometazoline],0.674 ± 0.26,1.08 ± 0.14
C[S+](C)CCC(N)C(=O)O.[Cl-] (stereo unspecified),1.11 ± 0.29,1.08 ± 0.22
CC(C(=O)O)c1ccc(C(=O)c2ccccc2)s1 (stereo unspecified) [Tiaprofenic acid],0.905 ± 0.037,1.04 ± 0.17
CC1CCC2(C(=O)OC3OC(COC4OC(CO)C(OC5OC(C)C(O)C(O)C5O)C(O)C4O)C(O)C(O)C3O)CCC3(C)C(=CCC4C5(C)CC(O)C(O)C(C)(CO)C5CCC43C)C2C1C (stereo unspecified) [Asiaticoside],1.06 ± 0.2,1.17 ± 0.021
CN1C(=O)/C(=C2/C(=O)Nc3ccccc32)c2ccccc21 [Meisoindigo],1.39 ± 0.44,1.02 ± 0.21
C=CC1=C(C)c2cc3nc(cc4[nH]c(cc5[nH]c(cc1n2)c(C)c5C=C)c(C)c4CCC(=O)O)C(CCC(=O)O)=C3C [Protoporphyrin IX],0.345 ± 0.26,0.995 ± 0.17
COc1cc2c3cc1Oc1c(OC)c(OC)cc4c1C(Cc1ccc(O)c(c1)Oc1ccc(cc1)CC3N(C)CC2)N(C)CC4 (stereo unspecified) [Berbamine],0.891 ± 0.25,1.08 ± 0.14
Cc1cncc(CN2CCC(=C3c4ccc(Cl)cc4CCc4cccnc43)CC2)c1.O=C(O)/C=C/C(=O)O [Rupatadine Fumarate],0.996 ± 0.05,1.16 ± 0.17
CCCCOc1ccc(C(=O)CCN2CCCCC2)cc1.Cl [Dyclonine HCl],1.34 ± 0.43,1.12 ± 0.076
NC(=O)NO [Hydroxyurea],1.32 ± 0.077,0.839 ± 0.1
CC(C)(O)CNc1nc(Nc2ccnc(C(F)(F)F)c2)nc(-c2cccc(C(F)(F)F)n2)n1 [Enasidenib (AG-221)],1.25 ± 0.65,1.03 ± 0.018
CC(C)C(=O)OCC(=O)C12OC(C3CCCCC3)OC1CC1C3CCC4=CC(=O)C=CC4(C)C3C(O)CC12C (stereo unspecified) [Ciclesonide],0.855 ± 0.11,0.894 ± 0.16
CCC(C)C(=O)OC1CC(C)C=C2C=CC(C)C(CCC3CC(O)CC(=O)O3)C21 (stereo unspecified) [Lovastatin],1.23 ± 0.028,0.619 ± 0.019
CCOc1ccc(NC(C)=O)cc1 [Phenacetin],1.24 ± 0.33,1.09 ± 0.054
COc1cc(/C=C/C(=O)/C=C(O)/C=C/c2ccc(O)c(OC)c2)ccc1O [Curcumin],1.36 ± 0.48,0.985 ± 0.12
CCC(=O)OC1(C(=O)SCF)C(C)CC2C3CC(F)C4=CC(=O)C=CC4(C)C3(F)C(O)CC21C (stereo unspecified) [Fluticasone propionate],1.06 ± 0.43,0.821 ± 0.024
O=C(Nc1ccc(O)cc1)c1ccccc1O [Osalmid],1.3 ± 0.45,1.25 ± 0.1
CO/N=C(\C(=O)NC1C(=O)N2C(C(=O)OCOC(=O)C(C)(C)C)=C(C)CSC12)c1csc(N)n1.Cl (stereo unspecified) [Cefetamet pivoxil hydrochloride],1.25 ± 0.28,1.14 ± 0.056
Cc1ccc(C2OC(CO)C(O)C(O)C2O)cc1Cc1ccc(-c2ccc(F)cc2)s1.Cc1ccc(C2OC(CO)C(O)C(O)C2O)cc1Cc1ccc(-c2ccc(F)cc2)s1.O (stereo unspecified) [Canagliflozin hemihydrate],1.12 ± 0.2,0.932 ± 0.22
O=C(/C=C/c1cccc(S(=O)(=O)Nc2ccccc2)c1)NO [Belinostat (PXD101)],0.374 ± 0.026,0.262 ± 0.075
CC1(C(=O)O)CCC2(C)CCC3(C)C(=CC(=O)C4C5(C)CCC(OC6OC(C(=O)O)C(O)C(O)C6OC6OC(C(=O)O)C(O)C(O)C6O)C(C)(C)C5CCC43C)C2C1 (stereo unspecified) [Glycyrrhizin (Glycyrrhizic Acid)],1.47 ± 0.11,1.29 ± 0.022
CC(CCC(=O)[O-])C1CCC2C3C(O)CC4CC(O)CCC4(C)C3CC(O)C12C.[Na+] (stereo unspecified) [Sodium cholate],0.344 ± 0.23,0.997 ± 0.067
Nc1ccn(C2OC(CO)C(O)C2(F)F)c(=O)n1 (stereo unspecified) [Gemcitabine],0.5847 ± 0.0053,0.5589 ± 0.0046
Cc1nc(Nc2ccc(F)cc2)nc(N2CCc3ccccc3C2C)c1C.Cl (stereo unspecified) [Revaprazan Hydrochloride],1.63 ± 0.64,1.14 ± 0.043
COc1cc(C(=O)NS(=O)(=O)c2ccccc2C)ccc1Cc1cn(C)c2ccc(NC(=O)OC3CCCC3)cc12 [Zafirlukast],1.31 ± 0.026,0.967 ± 0.023
Clc1ccc(C(c2ccccc2Cl)C(Cl)Cl)cc1 (stereo unspecified) [Mitotane],1.2 ± 0.1,0.958 ± 0.05
Cc1c(Cl)cccc1Nc1ncccc1C(=O)O [Clonixin],0.814 ± 0.24,1.08 ± 0.027
C=C1c2cccc(O)c2C(=O)C2=C(O)C3(O)C(=O)C(C(N)=O)=C(O)C(N(C)C)C3C(O)C12.Cl (stereo unspecified) [Methacycline HCl],0.894 ± 0.32,1 ± 0.072
